Reference: the supplement of paper PMC10127200
Structures can show the parent of a compound that is named as a salt.

Key:
Assay in all cases: Euclidean distance of Cell Painting phenotypic profile (signed KS, 77 features) to DMSO centroid (dimensionless distance); 5 or 10 uM (library dependent); higher = stronger phenotypic change vs DMSO (phenoactivity)
Conditions in all cases: 48 h
786-O = test system: 786-O
In short: (§1)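 Phenoactivity is computed as Euclidean distance to the median vehicle profile. The profiles, drawn from 77 Harmony features scored as signed Kolmogorov-Smirnov statistics versus same-plate vehicle wells, were corrected for plate position, correlation-weighted and replicate-averaged at the top dose. Stained cells were imaged confocally at 20X (9 fields/well) after 48 h with library compounds at 10 or 5 uM, 0.1% DMSO final, in five cancer lines and a healthy fibroblast line.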

A549 = test system: A549
In short: as §1

DU145 = test system: DU145
In short: as §1

FB = test system: FB
In short: as §1

HEPG2 = test system: HEPG2
In short: as §1

OVCAR4 = test system: OVCAR4
In short: as §1

Row | SMILES | Euclidean distance (786-O) | Euclidean distance (A549) | Euclidean distance (DU145) | Euclidean distance (FB) | Euclidean distance (HEPG2) | Euclidean distance (OVCAR4)
1 | O=C1CC2(CCCC2)CC(=O)N1CCCCN1CCN(c2ncccn2)CC1 [Buspirone HCl] | 0.547 | 0.965 | 0.869 | 0.994 | 0.61 | 1.32
2 | CN(Cc1cnc2nc(N)nc(N)c2n1)c1ccc(C(=O)N[C@@H](CCC(=O)O)C(=O)O)cc1 [Methotrexate disodium] | 2.05 | 3.23 | 0.912 | 0.603 | 1.47 | 2.39
3 | CN(C)c1ccc2nc3ccc(=[N+](C)C)cc-3sc2c1 [Methylene Blue] | 2.57 | 2.62 | 1.71 | 3.26 | 2.63 | 2.92
4 | CC(C)n1nc(-c2ccc3oc(N)nc3c2)c2c(N)ncnc21 | 3.74 | 3.47 | 2.16 | 5.4 | 2.31 | 3.52
5 | Fc1ccc(C(c2ccc(F)cc2)N2CCN(C/C=C/c3ccccc3)CC2)cc1 [Flunarizine 2HCl] | 0.978 | 1.16 | 1.34 | 0.938 | 2.13 | 1.24
6 | CC(C)NC[C@H](O)COc1ccc(CCOCC2CC2)cc1 [Levobetaxolol HCl] | 1.03 | 0.954 | 0.622 | 0.99 | 0.412 | 0.877
7 | Cc1ncc(C[n+]2csc(CCO)c2C)c(N)n1 [Thiamine HCl (Vitamin B1)] | 1.43 | 0.642 | 0.753 | 0.562 | 1.12 | 1.21
8 | NC[C@H](O)c1ccc(O)c(O)c1 [Noradrenaline bitartrate monohydrate] | 1.19 | 0.515 | 0.963 | 1.17 | 0.697 | 0.846
9 | CC(C)n1cnc2c(NCCc3ccc(O)cc3)nc(-c3csc4ccccc34)nc21 [StemRegenin 1 (SR1)] | 0.931 | 1.13 | 1.12 | 1.04 | 1.04 | 0.909
10 | NCc1ccccc1CC(=O)N[C@@H]1C(=O)N2C(C(=O)O)=C(CSc3nnnn3CC(=O)O)CS[C@H]12 [Ceforanide] | 0.783 | 0.791 | 1.07 | 1.16 | 0.834 | 1.64
11 | CCC1(O)C(=O)OCc2c1cc1n(c2=O)Cc2c-1nc1ccccc1c2CCNC(C)C (stereo not drawn) [Belotecan (CKD-602) hydrochloride] | 4.55 | 3.8 | 3.52 | 3.19 | 3.12 | 3.62
12 | CS(=O)(=O)Nc1ccc([N+](=O)[O-])cc1Oc1ccccc1 [Nimesulide] | 1.43 | 1.21 | 0.674 | 1.03 | 1.82 | 1.8
13 | CC(C)CC(N)=O [Isovaleramide] | 1.41 | 1.09 | 0.731 | 0.571 | 1.21 | 1.81
14 | NCC[C@H](O)C(=O)N[C@@H]1C[C@H](N)[C@@H](O[C@H]2O[C@H](CN)[C@@H](O)[C@H](O)[C@H]2O)[C@H](O)[C@H]1O[C@H]1O[C@H](CO)[C@@H](O)[C@H](N)[C@H]1O [Amikacin hydrate] | 1.52 | 1.1 | 0.584 | 1.08 | 1.29 | 1.07
15 | CC(=O)Nc1nc(C)c(-c2ccc(Cl)c(S(=O)(=O)NCCO)c2)s1 | 0.94 | 1.48 | 1.62 | 2.98 | 0.945 | 1.12
16 | CN1CCN(c2c(F)cc3c(=O)c(C(=O)O)cn4c3c2OCN4C)CC1 [Marbofloxacin] | 0.878 | 0.762 | 0.494 | 1.1 | 1.53 | 0.752
17 | CO[C@H]1C[C@@H]2CC[C@@H](C)[C@@](O)(O2)C(=O)C(=O)N2CCCC[C@H]2C(=O)O[C@H]([C@H](C)C[C@@H]2CC[C@H](n3cnnn3)[C@H](OC)C2)CC(=O)[C@H](C)/C=C(\C)[C@@H](O)[C@@H](OC)C(=O)[C@H](C)C[C@H](C)/C=C/C=C/C=C/1C [Zotarolimus(ABT-578)] | 2.27 | 1.83 | 1.38 | 2.7 | 1.45 | 2.09
18 | Nc1nc(=O)n([C@@H]2CS[C@H](CO)O2)cc1F [Emtricitabine] | 1.06 | 0.783 | 0.954 | 0.924 | 0.432 | 1.08
19 | O=C1C[C@@H](c2ccc(O)cc2)Oc2cc(O)cc(O)c21 [Naringenin] | 0.882 | 1.06 | 0.744 | 1.06 | 0.936 | 1.11
20 | Cc1ccc(=O)n(-c2ccccc2)c1 [Pirfenidone] | 1.25 | 0.718 | 1.64 | 0.845 | 0.297 | 1.38
21 | Cc1c(Cl)cccc1Nc1ccccc1C(=O)O [Tolfenamic Acid] | 1.28 | 0.83 | 0.762 | 0.742 | 0.5 | 1.19
22 | O=C(O)/C=C/c1cnc[nH]1 [Urocanic acid] | 1.13 | 0.682 | 0.798 | 0.718 | 0.554 | 1.26
23 | Cc1cc(C(C)Nc2ccccc2)c2nc(N3CCOCC3)cc(=O)n2c1 (stereo not drawn) | 1.4 | 1.16 | 1.61 | 1.62 | 1.29 | 2.37
